Screening results as filed in PubChem.
D3 ag – activates the human D3 dopamine receptor; 410,000 compounds, 0.58% hits; D3R DiscoveRx beta-arrestin cells, luminescence, 90 min; max activation, %; P35462; AID 652048; in the data active = max activation above about 30%
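Agonist-mode cell screen: cells plated at 1500/well and incubated overnight at 37 °C, then exposed to library compounds for 90 min at 37 °C. Detection reagent was added for 30–60 min at room temperature, and luminescence was read.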
D3 antag – blocks the human D3 dopamine receptor | P35462 | D3R cells, DiscoveRx beta-arrestin luminescence, antagonist mode; active compounds read low | max response, negative = inhibition, % | 360,000 compounds, 2.5% hits; in the data active = max response below about -50%; inconclusive = no clear call, values can overlap the other calls
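Cells expressing the human receptor were seeded at 1500 cells/well, incubated overnight at 37 degrees C in 5% CO2, then exposed to library compounds with dopamine controls for 90 minutes at 37 degrees C before luminescent detection.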
D1 antag – antagonists of human D1 dopamine receptor | HEK293 TREx D1 cells, calcium flux, dopamine EC80; active compounds read low | P21728 | activity change, negative = inhibition, % at 10 µM | 360,000 compounds, 3.2% hits; in the data active = activity change below about -30%
Target sequence (P21728 whole entry, looked up): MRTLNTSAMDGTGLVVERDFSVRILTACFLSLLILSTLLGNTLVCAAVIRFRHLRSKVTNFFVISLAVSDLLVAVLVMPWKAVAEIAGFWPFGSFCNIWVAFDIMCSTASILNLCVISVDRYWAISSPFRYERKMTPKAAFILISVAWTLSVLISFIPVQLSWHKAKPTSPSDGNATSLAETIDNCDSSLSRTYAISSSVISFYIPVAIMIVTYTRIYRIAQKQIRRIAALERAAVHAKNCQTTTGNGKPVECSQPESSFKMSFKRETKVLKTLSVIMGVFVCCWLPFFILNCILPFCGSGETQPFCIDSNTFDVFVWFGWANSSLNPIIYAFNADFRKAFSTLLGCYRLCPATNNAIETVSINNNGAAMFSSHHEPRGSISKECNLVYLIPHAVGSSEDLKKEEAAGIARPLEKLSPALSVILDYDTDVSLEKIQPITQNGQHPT
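Inducible Hek293 Trex D1 cells (tetracycline, overnight, 30 C). Calcium dye 30–90 min RT. Antagonist mode: EC80 dopamine added after 180 s compound read.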
D1 ag – human D1 receptor agonism; P21728; HEK293 T-REx D1 cells, calcium flux, agonist mode; activation, % at 2 µM; 360,000 compounds, 1% hits; AID 504660; in the data active = activation above about 30%
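Tetracycline-induced HEK293 TREx D1 cells, force-coupled to calcium signalling, were dye-loaded with a no-wash calcium kit. Compound was pin-added after a 10 s baseline. Fluorescence was read kinetically at 1 cycle/s for 180 s, with calcium rises flagged as agonism.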
D1 PAM – human D1 dopamine receptor positive modulation; P21728; HEK293 TREx D1 cells, calcium flux, dopamine EC20 potentiation; potentiation, % at 10 µM; 360,000 compounds, 0.036% hits; in the data active = potentiation above about 30%
Each line names hits and unclear results; the compound was inactive in the other large screens. This is a sample that favours compounds with a hit; in the whole collection about 6% have one here.

CCCCS/C(N)=N/N=C/c1ccccc1O	D3 antag -50
CCC(C)c1ccccc1OCCCNC1CCCC1 (stereo not drawn)	D3 antag -82, D1 antag -34, D1 ag 39
Cc1oc(-c2cccs2)nc1CN1CCC(CO)(CCOc2ccccc2)CC1	D3 antag -89
COc1ccc(CNS(=O)(=O)c2c(C(=O)N3CCCCCC3)c(C)n(C)c2C)cc1	none
COc1ccc(C)cc1NC(=O)CSc1nc2scc(C)c2c(=O)[nH]1	D1 antag -31
ClC(Cl)Cl	none (no result: D3 antag, D1 antag, D1 ag, D1 PAM)
O=c1nc2ccccc2c2n1CC(CN1CCN(c3ccccc3F)CC1)N2 (stereo not drawn)	D3 antag -69
CCN(CC)CCn1c(NCc2cc(OC)ccc2OC)nc2ccccc21	D3 antag -88
COc1ccc(C(=O)NCc2ccc(OCCN(C)C)cc2)cc1OC	D3 antag -72 (no result: D1 antag, D1 ag, D1 PAM)
O=C(Nc1ccccc1C(=O)NC(Cc1c[nH]c2ccccc12)C(=O)O)c1ccco1 (stereo not drawn)	D3 antag -55
Nc1ccc2oc3ncccc3c(=O)c2c1	D3 antag -98
COc1cccc(-c2cccc(NC(=O)C3CCN(Cc4nccs4)CC3)c2)c1	none
O=[N+]([O-])c1ccc(N2CCSCC2)cc1	D1 antag -37.9
COc1ccc(OCc2ccc(-c3nc(C#N)c(N4CCN(c5cccc(Cl)c5)CC4)o3)o2)cc1	none (no result: D3 antag)
CCOC(=O)[C@]12CCC=C1N(Cc1ccccc1)C(=O)[C@H](CC(=O)NCCCN1CCCC1=O)C2	none (no result: D1 antag, D1 ag, D1 PAM)
COc1ccc2oc(C(=O)N3CCN(C/C=C/c4ccccc4)CC3)c(C)c2c1	D3 ag 30.3
CCOC(=O)c1nn(-c2ccc(F)cc2)c(=O)c2c(N)scc12	D1 antag -51, D1 ag 59
CCC(=O)N(CCC(c1ccccc1)c1ccc2c(c1)OCO2)Cc1ccc(OC(C)C)cc1 (stereo not drawn)	D1 antag -53 (no result: D3 antag)
CCOC(=O)c1oc2ccc(CNCCO)c(Cl)c2c1C	D3 antag -53.9
c1ccc(SCCOCCn2cncn2)cc1	none
CC[C@]12c3[nH]c4ccccc4c3CCN1C(=O)C(CC(=O)NCCCOC)C[C@@H]2C(=O)N1CCN(C(=O)C2CC2)CC1 (stereo partly drawn)	none (no result: D1 antag, D1 ag, D1 PAM)
CN(CC(=O)Nc1ccccc1Cl)C(=O)Cn1cc(C(F)(F)F)cc(Cl)c1=O	none
CCC1CN(C(=O)N2CCC(C(=O)NCc3ccc(OC)cc3OC)CC2)c2cc(C)ccc2O1 (stereo not drawn)	none (no result: D3 antag)
NC(=O)c1c(NC(=O)c2ccc([N+](=O)[O-])o2)sc2c1CCCC2	D3 antag -50 (no result: D1 PAM)
O=C(NCCCN1CCOCC1)c1ccc2c(c1)N(Cc1cccc(Cl)c1)C(=O)c1ccccc1S2=O (stereo not drawn)	none
CC(CN(C)Cc1ccccc1)OC(=O)c1cccs1 (stereo not drawn)	D3 antag -76
Cc1ccc(N(C)C(=O)c2sc3nc4n(c(=O)c3c2C)CCCC4)cc1C	none (no result: D3 antag)
COc1ccc(CNC(=O)c2c(C)cc(=O)oc2C)cc1	D1 antag -33
COc1ccccc1OCC(=O)/C=C1/N(C)c2ccccc2C1(C)C	D1 antag -49.1, D1 ag 32.1
Cc1oc(-c2ccccc2F)nc1CS(=O)(=O)CC(=O)NCCCN1CCN(C)CC1	none
CCOC(=O)c1sc(NC(=O)CSc2n[nH]c(-c3ccccc3)n2)c(C#N)c1C	D1 antag -36
CN1c2cc(O)c(N=NC(N)=O)cc2CC1S(=O)(=O)O (stereo not drawn)	none (no result: D3 antag, D1 antag, D1 ag, D1 PAM)
Cc1ccc(-n2c(=O)c3c(c4cc(C)ccc4n3C)n(CC(=O)N3CCCC3)c2=O)cc1	none (no result: D3 antag)
CC1(C(=O)NCc2cccc3ccccc23)CCN1Cc1ccc(OC(F)(F)F)cc1 (stereo not drawn)	none (no result: D1 antag, D1 ag, D1 PAM)
CCN1CCN(CCCNC(=O)c2cc3c(=O)n(C)c4ccccc4c3s2)CC1	none (no result: D3 antag)
CC(=O)N1CCc2c(sc(NC(=O)Cc3ccccc3)c2C(N)=O)C1	none
O=C(/C=C/c1cn(CC(O)CN2CCCCC2)c2ccccc12)c1cccs1 (stereo not drawn)	D1 ag 46
COc1cccc(/C=N/NC(=O)c2cc(-c3cccn3C)n[nH]2)c1	D3 antag -51
CCO[C@@H]1OC(C(=O)N2CCN(Cc3ccc4c(c3)OCO4)CC2)=C[C@H](c2ccc(C(F)(F)F)cc2)[C@H]1CCCO	none
O=C(CSc1nc2c([nH]c3ccccc32)c(=O)n1-c1ccccc1)Nc1cccc(C(F)(F)F)c1	none (no result: D3 antag)
Cc1csc(SCC(=O)Nc2ccc(C)c(F)c2)n1	D1 antag -39
N#Cc1c(NC(=O)c2ccccc2)sc2c1CCC2	none
CCOc1ccccc1CN1CCC(CO)(CCOc2ccccc2)CC1	D1 ag 30
Cc1ccc(C(=O)c2coc3ccc(OCC(=O)O)cc23)cc1	D3 antag -61.0
CSCC[C@H](NC(=O)c1ccc(Cl)c(S(=O)(=O)N2CCCC2)c1)c1nc2ccccc2[nH]1	D3 antag -52
CCc1ccc(Nc2cc(=O)n(C3CCCCC3)c(=O)[nH]2)cc1	D3 antag inconclusive, D1 antag -35.3, D1 ag 34.3
CN1CCN(c2nc(-c3ccc(Cl)cc3)nc3ccccc23)CC1	D3 antag -60.7
CN(C)c1ccc(CNC(=O)C2CCN(S(=O)(=O)c3cn(C)cn3)CC2)cc1	none (no result: D3 antag)
CCN(CCCNC(=O)C1CCN(S(=O)(=O)N2CCC3(CC2)OCCO3)CC1)c1ccccc1	none
c1cc2c3c(cccc3c1)NC1(CCCCCC1)N2	D3 antag inconclusive
CC(CN(C)Cc1ccccc1)OC(=O)c1ccc2c(c1)OCCO2 (stereo not drawn)	D3 antag -77
CCOC(=O)c1cnc2c(ccc3ccccc32)c1Nc1ccc(C(C)=O)cc1	none (no result: D3 antag)
O=C(NCc1ccc(F)cc1)c1cnc2n(c1=O)CCS2	D1 antag -37
Cc1ccc(NC(=O)C(Cc2ccccc2)N2Cc3ccccc3C2=O)cc1Cl (stereo not drawn)	none (no result: D3 antag)
Cc1c(CN2CCC(C(=O)Nc3ccc(Oc4ccccc4)nc3)CC2)cnn1C	none
CN(CC(=O)Nc1ccc(F)cc1)CC(=O)N(C)C1(C#N)CCCCC1	none
O=C(CC1NCCc2ccccc21)Nc1ccccc1 (stereo not drawn)	D3 antag -74
CC(C)c1cccc(C(C)C)c1NS(=O)(=O)c1cccs1	D1 antag -31 (no result: D3 antag)
Cc1oc2c(C)c3oc(=O)c(CCC(=O)N4C[C@H]5C[C@@H](C4)c4cccc(=O)n4C5)c(C)c3cc2c1C	none
COc1cccc(C2CC(=O)Nc3c2c(=O)n(C)c2ncnn32)c1OC (stereo not drawn)	none (no result: D3 antag)
CCc1ccc(S(=O)(=O)NCCc2csc3nc(-c4ccccc4)nn23)s1	none (no result: D3 antag, D1 antag)
CCN1C(=O)/C(=C/N2CCc3ccccc32)SC1=S	none
